Records with an inconclusive call do not appear. Calls of active or inactive are those of the source. Rule for the calls, unless noted: active = hit-call score of the fitted dose curve at least 0.9, where 1 is the maximum; inactive = score below 0.9.
Legend:
[1] = read-out: E-selectin (Homo sapiens) (UniProt P16581); test: BSK_3C_Eselectin: BioMAP Diversity Plus: 3C Assay for Eselectin Biomarker Activity (AID 2283015); settings: primary human endothelial cells (HUVEC); actives raise or lower the signal;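 for outcome: cell surface E-selectin protein quantified by ELISA 24 h after dosing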
In short: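 ELISA read-out of E-selectin on endothelial monolayers after 24 h chemical treatment. Human umbilical vein primary cells served as the system, with DMSO defining baseline activity for bidirectional fitting.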

[2] = read-out: Interleukin-1 alpha (IL1a), IL1A (gene 3552); test: BSK_BE3C_IL1a: BioMAP Diversity Plus: BE3C Assay for Interleukin-1 alpha (IL1a) Biomarker Activity (AID 2283016); settings: primary human bronchial epithelial cells; actives raise or lower the signal
In short: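 Human primary bronchial epithelial cells (BE3C system) were dosed with compound and IL-1a measured by ELISA 24 h later. Activity was fitted bidirectionally against DMSO baseline; cytotoxicity was tracked in parallel cultures by SRB total-protein staining.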

[3] = read-out: Monocyte Chemoattractant Protein-1 (MCP1), CCL2 (gene 6347); test: BSK_3C_MCP1: BioMAP Diversity Plus: 3C Assay for Monocyte Chemoattractant Protein-1 (MCP1) Biomarker Activity (AID 2283017); settings: primary human endothelial cells (HUVEC); actives raise or lower the signal
In short: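 ELISA read-out of MCP-1 from human umbilical vein endothelial cell cultures harvested 24 h post-dosing. Gain or loss of signal was fitted relative to DMSO.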

[4] = read-out: Monocyte Chemoattractant Protein-1 (MCP1), CCL2 (gene 6347); test: BSK_4H_MCP1: BioMAP Diversity Plus: 4H Assay for Monocyte Chemoattractant Protein-1 (MCP1) Biomarker Activity (AID 2283018); settings: primary human endothelial cells (HUVEC); actives raise or lower the signal
In short: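 Human umbilical vein endothelial cells (4H system) dosed with chemical; MCP-1 measured by ELISA 24 h after dosing. Bidirectional curve fitting against DMSO negative control as baseline; parallel SRB total-protein staining tracks overt cytotoxicity.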

[5] = read-out: Human Leukocyte Antigen - DR isotype (HLADR), HLA-DRA (gene 3122); test: BSK_3C_HLADR: BioMAP Diversity Plus: 3C Assay for Human Leukocyte Antigen - DR isotype (HLADR) Biomarker Activity (AID 2283019); settings: primary human endothelial cells (HUVEC); actives raise or lower the signal;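 for outcome: ELISA of cell-surface HLA-DR on HUVEC 24 h after dosing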
In short: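 ELISA readout of surface HLA-DR on human umbilical vein endothelium, taken 24 h after chemical treatment. Gain- and loss-of-signal were both fitted relative to DMSO.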

[6] = read-out: Interleukin-8 (IL8), CXCL8 (gene 3576); test: BSK_3C_IL8: BioMAP Diversity Plus: 3C Assay for Interleukin-8 (IL8) Biomarker Activity (AID 2283020); settings: primary human endothelial cells (HUVEC); actives raise or lower the signal
In short: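 Primary human umbilical vein endothelial cells (3C system) were exposed to test chemical for 24 h, then IL-8 was quantified by ELISA. Responses were fitted bidirectionally against DMSO vehicle as baseline.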

[7] = target: human Vitamin D Receptor (VDR), VDR (gene 7421) (UniProt P11473); test: ATG_VDR_TRANS: Attagene TRANS-FACTORIAL HepG2 Assay for human Vitamin D Receptor (VDR) (AID 2283022; active = hit-call score of the fitted dose curve at least 0.9, where 1 is the maximum)
In short: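 Steps: transfect HepG2 with GAL4-UAS-driven reporter constructs; dose compounds 24 h; isolate RNA, reverse-transcribe, PCR-amplify with 6-FAM-labelled primer extension and HpaI digestion; quantify fragments by capillary electrophoresis relative to DMSO.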

[8] = BSK_3C_SRB: Viability Assessment in the BioMAP Diversity Plus: 3C Assay (AID 2283023); settings: primary human endothelial cells (HUVEC);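 note: fitted both ways against DMSO so a hit may be signal rise or drop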
In short: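 Absorbance at 560 nm of sulforhodamine B-stained (0.1%) total protein served as a cytotoxicity readout in human umbilical vein endothelial cells, 24 h after chemical treatment. Signal was fitted bidirectionally relative to DMSO.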

[9] = read-out: Monokine induced gamma interferon (MIG), CXCL9 (gene 4283); test: BSK_3C_MIG: BioMAP Diversity Plus: 3C Assay for Monokine induced gamma interferon (MIG) Biomarker Activity (AID 2283021); settings: primary human endothelial cells (HUVEC); actives raise or lower the signal;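 for AC50: MIG protein level measured by immunoassay in the treated endothelial cultures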
In short: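 Primary human umbilical vein endothelial cells in the 3C system were exposed to chemical for 24 h, after which MIG was quantified by ELISA. Activity was fitted bidirectionally against DMSO as negative control and baseline.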

Chain of human Vitamin D Receptor (VDR), VDR (gene 7421) (P11473 whole entry, looked up, the tested form may be a part): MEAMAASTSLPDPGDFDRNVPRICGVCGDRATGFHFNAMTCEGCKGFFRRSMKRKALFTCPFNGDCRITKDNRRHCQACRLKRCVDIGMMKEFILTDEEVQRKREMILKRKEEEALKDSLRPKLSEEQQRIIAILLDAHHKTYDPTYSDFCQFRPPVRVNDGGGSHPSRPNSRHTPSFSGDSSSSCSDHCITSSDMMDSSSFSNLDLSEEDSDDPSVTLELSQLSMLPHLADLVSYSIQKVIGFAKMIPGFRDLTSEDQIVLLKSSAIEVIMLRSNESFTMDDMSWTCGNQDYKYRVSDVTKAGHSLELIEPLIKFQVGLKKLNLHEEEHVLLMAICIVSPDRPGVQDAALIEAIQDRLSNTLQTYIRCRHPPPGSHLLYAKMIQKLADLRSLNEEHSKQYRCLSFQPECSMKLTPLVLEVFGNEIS
Chain of E-selectin (Homo sapiens) (P16581 whole entry, looked up): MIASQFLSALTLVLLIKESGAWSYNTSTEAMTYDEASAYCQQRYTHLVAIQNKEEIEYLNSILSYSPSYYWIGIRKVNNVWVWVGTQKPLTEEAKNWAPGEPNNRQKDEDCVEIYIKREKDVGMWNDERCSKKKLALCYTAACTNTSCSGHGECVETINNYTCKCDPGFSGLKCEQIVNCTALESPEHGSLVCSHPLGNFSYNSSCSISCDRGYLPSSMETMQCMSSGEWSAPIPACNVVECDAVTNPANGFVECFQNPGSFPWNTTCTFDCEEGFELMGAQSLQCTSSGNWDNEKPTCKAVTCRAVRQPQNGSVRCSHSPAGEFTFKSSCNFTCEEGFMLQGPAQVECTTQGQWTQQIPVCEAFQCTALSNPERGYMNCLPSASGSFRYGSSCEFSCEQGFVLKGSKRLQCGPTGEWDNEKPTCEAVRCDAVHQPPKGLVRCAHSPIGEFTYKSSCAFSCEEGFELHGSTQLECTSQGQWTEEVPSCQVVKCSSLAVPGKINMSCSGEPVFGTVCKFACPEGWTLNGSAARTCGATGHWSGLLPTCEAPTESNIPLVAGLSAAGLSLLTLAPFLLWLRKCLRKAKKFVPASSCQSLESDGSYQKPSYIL

## O=S(=O)(c1ccc(Cl)cc1)c1cc(Cl)c(Cl)cc1Cl
[1]
  outcome: inactive
[2]
  outcome: inactive
[3]
  AC50: 20 µM (active)
[4]
  outcome: inactive
[5]
  AC50: 5.27 µM (active)
[6]
  AC50: 3.97 µM (active)
[7]
  outcome: inactive

## CCOP(=S)(OCC)O/N=C(\C#N)c1ccccc1
[7]
  outcome: inactive

## CC1(C)COP(Oc2ccccc2)OC1
[7]
  outcome: inactive

## Cc1ccc(OP(=O)(Oc2ccc(C)cc2C)Oc2ccc(C)cc2C)c(C)c1
[1]
  outcome: inactive
[2]
  AC50: 4.77 µM (active)
[3]
  AC50: 20 µM (active)
[4]
  AC50: 4.53 µM (active)
[5]
  AC50: 20 µM (active)
[6]
  outcome: inactive
[7]
  outcome: inactive
[8]
  AC50: 12 µM (active)

## CC(C)(C)c1ccc(CCOc2ncnc3ccccc23)cc1
[7]
  outcome: inactive

## CCCSP(=S)(OCC)Oc1ccc(SC)cc1 (centres undefined)
[7]
  outcome: inactive

## COc1nn(C(=O)NS(=O)(=O)c2ccccc2OC(F)(F)F)c(=O)n1C
[7]
  outcome: inactive

## CCCCS(=O)(=O)Cl
[7]
  outcome: inactive

## N#Cc1ccc(Cl)cc1
[7]
  outcome: inactive

## N#CCCC(Br)(C#N)CBr (centres undefined)
[1]
  AC50: 10.6 µM (active)
[2]
  AC50: 20 µM (active)
[3]
  AC50: 7.55 µM (active)
[4]
  AC50: 5.77 µM (active)
[5]
  AC50: 3.16 µM (active)
[6]
  AC50: 8.39 µM (active)
[9]
  AC50: 12.7 µM (active)

## O=C(Cc1ccccc1)OCCc1ccccc1
[1]
  outcome: inactive
[2]
  outcome: inactive
[3]
  outcome: inactive
[4]
  outcome: inactive
[5]
  outcome: inactive
[6]
  outcome: inactive
[7]
  outcome: inactive
[8]
  outcome: inactive

## ClCCCCl
[7]
  outcome: inactive

## CC(=Cc1ccccc1)[N+](=O)[O-]
[7]
  outcome: inactive

## O=S(=O)(F)C(F)(F)C(F)(F)C(F)(F)C(F)(F)F
[7]
  outcome: inactive

## Cc1cc(Cl)ccc1O
[7]
  outcome: inactive

## CCOP(=S)(OCC)SCS(=O)(=O)C(C)(C)C
[1]
  outcome: inactive
[2]
  outcome: inactive
[3]
  outcome: inactive
[4]
  outcome: inactive
[5]
  outcome: inactive
[6]
  outcome: inactive
[7]
  outcome: inactive
[8]
  outcome: inactive

## C=CC(Cl)CCl (centres undefined)
[1]
  outcome: inactive
[2]
  AC50: 0.14 µM (active)
[3]
  outcome: inactive
[4]
  outcome: inactive
[5]
  outcome: inactive
[6]
  outcome: inactive
[7]
  outcome: inactive

## ClCCN1CCOCC1
[7]
  outcome: inactive

## Clc1cccc(Cl)c1Cl
[1]
  outcome: inactive
[2]
  outcome: inactive
[3]
  outcome: inactive
[4]
  outcome: inactive
[5]
  outcome: inactive
[6]
  outcome: inactive
[9]
  outcome: inactive
[8]
  outcome: inactive

## OCCCCO
[1]
  outcome: inactive
[2]
  outcome: inactive
[3]
  outcome: inactive
[4]
  outcome: inactive
[5]
  outcome: inactive
[6]
  outcome: inactive
[9]
  outcome: inactive

## CCCCCCCCCCCCCCC(Br)C(=O)O (centres undefined)
[7]
  outcome: inactive

## O=c1[nH]c2ccccc2n1C1CCN(CCCC(c2ccc(F)cc2)c2ccc(F)cc2)CC1
[7]
  outcome: inactive

## C=CC(F)(C(F)(F)F)C(F)(F)C(F)(F)F (centres undefined)
[7]
  outcome: inactive

## CCOC(=O)CCN(SN(C)C(=O)Oc1cccc2c1OC(C)(C)C2)C(C)C
[1]
  AC50: 20 µM (active)
[2]
  outcome: inactive
[3]
  AC50: 27.1 µM (active)
[4]
  AC50: 31.6 µM (active)
[5]
  AC50: 14.2 µM (active)
[6]
  AC50: 3.97 µM (active)
[8]
  outcome: inactive

## C=C(C)C(=O)OCCCCOC(=O)C(=C)C
[7]
  outcome: inactive

## CC(C)=CC1C(C(=O)OCc2cccc(Oc3ccccc3)c2)C1(C)C (centres undefined)
[1]
  AC50: 2.62 µM (active)
[2]
  outcome: inactive
[3]
  outcome: inactive
[4]
  AC50: 20 µM (active)
[5]
  AC50: 20 µM (active)
[6]
  outcome: inactive
[7]
  outcome: inactive
[8]
  AC50: 26.7 µM (active)

## CCOP(=O)(OCC)OC(=CCl)c1ccc(Cl)cc1Cl
[1]
  AC50: 29.2 µM (active)
[2]
  outcome: inactive
[3]
  AC50: 35.4 µM (active)
[4]
  AC50: 20 µM (active)
[5]
  AC50: 32.7 µM (active)
[6]
  AC50: 3.97 µM (active)
[8]
  AC50: 29 µM (active)

## BrCC(Br)c1ccccc1 (centres undefined)
[7]
  outcome: inactive

## OC(c1ccc(Cl)cc1)(c1ccc(Cl)cc1)c1cccnc1
[7]
  outcome: inactive

## CCCCCCCCBr
[7]
  outcome: inactive

## O=C(O)CC(O)(CC(=O)O)C(=O)O
[7]
  outcome: inactive

## CC(C)(C1CCC(O)CC1)C1CCC(O)CC1 (centres undefined)
[7]
  outcome: inactive

## Cc1c([N+](=O)[O-])c(C)c([N+](=O)[O-])c(C(C)(C)C)c1[N+](=O)[O-]
[1]
  AC50: 20 µM (active)
[2]
  outcome: inactive
[3]
  outcome: inactive
[4]
  AC50: 20 µM (active)
[5]
  AC50: 26.9 µM (active)
[6]
  outcome: inactive
[9]
  outcome: inactive
[8]
  AC50: 20 µM (active)

## O=C(N[C@H]1CN2CCC1CC2)c1ccc2c(c1)OCCO2
[1]
  outcome: inactive
[2]
  outcome: inactive
[3]
  outcome: inactive
[4]
  outcome: inactive
[5]
  outcome: inactive
[6]
  outcome: inactive
[9]
  outcome: inactive

## c1ccc2c(c1)Oc1ccccc1O2
[7]
  outcome: inactive
